PfHsp90 yeast 2 = growth inhibition of yeast expressing Plasmodium Hsp90; 0.32% of 310,000 active; AID 504621; S. cerevisiae expressing PfHsp90, BacTiter-Glo ATP, 48 h; yeast lacking PDR1 and PDR3 efflux regulators; inhibition, % at 9.4 µM;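 active = every replicate shows inhibition above about 80%, whatever the replicate mean, limit read from the data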
SKKanGAS inh = blocks kanamycin growth of S. pyogenes SKKanGAS strain | BacTiter-Glo, 6 h | inhibition, % at 7.5 µM | 1.3% of 300,000 active | AID 1662;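 active = mean replicate score, as percent of positive control median, at least 50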;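 also: strain carries kanamycin resistance gene driven by streptokinase promoter and grows in 40 µg/ml kanamycin; loss of luminescence reflects streptokinase promoter inhibition or plain growth inhibition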
tim23-1 inh = inhibits growth of tim23-1 mutant yeast | S. cerevisiae tim23-1 growth, BacTiter-Glo luminescence, 24 h | inhibition, % at 20 µM | 1.3% of 330,000 active;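 active = growth inhibition of the mutant yeast at or above 50%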;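 also: temperature-sensitive mutant grown at 25 °C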
tim10-1 inh = growth inhibitors of tim10-1 mutant yeast; 2.2% of 330,000 active; inhibition, % at 20 µM; S. cerevisiae tim10-1 ts strain growth, BacTiter-Glo, 24 h;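 active = inhibition of at least 40%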;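 also: mutant grown at 25 °C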
NALP3 yeast inh = blocks the NALP3 inflammasome reconstituted in yeast; Yeast reconstituted NLRP3/ASC/caspase-1, beta-gal luminescence, 24 h; inhibition, % at 10 µM; 0.39% of 330,000 active; AID 2825;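 active = inhibition of 50% or more; inactive = inhibition below 50%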
TIM10 inh = growth inhibitors of TIM10 yeast strain; S. cerevisiae TIM10 strain growth, BacTiter-Glo luminescence, 24 h; inhibition, % at 10 µM; 1.4% of 330,000 active;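 active = inhibition of 40% or more at the single tested concentration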;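 also: wild-type TIM10 isogenic control strain grown at permissive 25 °C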
tim23-1 confirm = confirmation of tim23-1 mutant yeast growth inhibitors | shares compounds with tim23-1 inh | S. cerevisiae tim23-1 growth, BacTiter-Glo luminescence, 24 h | inhibition, % at 20 µM | 83% of 4,400 active | AID 463218;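 active = inhibition above about 39% in either of two replicate wells at 20 µM, limit read from the data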;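 also: temperature-sensitive tim23-1 mutant grown at 25 °C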
Of the large screens only hits and unclear results are named; the others gave an inactive call (follow-up assays come after a bar, where shown); ! = not active in a repeat. Most compounds without a hit are left out; they make up all but 4.6% or so of the library.

CC(C)(C)C(=O)Nc1nc(-c2ccc3c(c2)OCO3)cs1	tim23-1 inh 55 | tim23-1 confirm 50
COC(CNC(=O)CNC(=S)N(Cc1ccccc1)Cc1cccs1)OC	none
Nc1ccc2nc(SCC(=O)c3ccccc3)sc2c1	none
O=C(NNC(=O)c1cc(Br)ccc1O)c1csc(N2CCOCC2)n1	none (no result: SKKanGAS inh)
O=C(Oc1c(-c2ccccc2)c(=O)n2c3c(cccc13)CC2)c1ccc(Cl)cc1	none
Cc1cc(C)c(CNC(=O)c2cc(C3CC3)nc3c2cnn3C(C)C)c(=O)[nH]1	none (no result: SKKanGAS inh)
O=C(O)CN1C(=O)/C(=C\c2cc(Br)ccc2OCc2ccc(Cl)cc2Cl)SC1=S	SKKanGAS inh 105, tim23-1 inh 53 | tim23-1 confirm 56
COc1ccc(C2=NNC(c3cccs3)=Nc3ccc(OC)cc32)cc1	tim23-1 inh 60 | tim23-1 confirm 61
CC(=O)C1=C(O)C(CSCc2ccccc2)N(C)C1=O (stereo not given)	none (no result: SKKanGAS inh, tim23-1 inh, tim10-1 inh, NALP3 yeast inh, TIM10 inh)
COc1ccccc1CNC(=O)CCC1N=C2c3ccccc3N=C(SCC(=O)NCC3CCCO3)N2C1=O (stereo not given)	none
CCOC(=O)c1sc(=NC(=O)c2ccco2)n(C)c1C	tim23-1 inh 54 (no result: SKKanGAS inh) | tim23-1 confirm 44
CCn1c(Cn2nnc(-c3ccccc3)n2)nnc1SCc1ccc(Cl)c(Cl)c1	tim23-1 inh 53 | tim23-1 confirm 45
CCC(=O)N1CCc2cc(S(=O)(=O)N3CCN(c4cc(C)ccc4C)CC3)ccc21	none
CCOC(=O)c1c(NC(=O)CSc2nnnn2-c2ccc(OC)cc2)sc(C)c1C	tim23-1 inh 50 | tim23-1 confirm 82
CCc1nc(CNC(=O)C2CCC(=O)N(Cc3cccc(OC)c3)C2)no1 (stereo not given)	none
O=[N+]([O-])/C(C(Cl)=C(Cl)Cl)=C(\Nc1ccc(F)cc1)n1cncn1	tim23-1 inh 75 (no result: PfHsp90 yeast 2) | tim23-1 confirm inactive
OC(COc1cccc2ccccc12)CN1CCN(c2cccc(Cl)c2)CC1 (stereo not given)	SKKanGAS inh 51.6, tim23-1 inh 69.0 | tim23-1 confirm inactive
CCOC(=O)c1c(NS(C)(=O)=O)sc2c1CCC(C)C2 (stereo not given)	tim23-1 inh 56.6 | tim23-1 confirm 40.1
COC(=O)[C@]1(C)N[C@H](CN(C)C(=O)c2ccc(C)cc2)[C@@H]2C(=O)N(C)C(=O)[C@@H]21	none (no result: SKKanGAS inh)
O=C(NC(=S)Nc1cccc(Cl)c1N1CCCCC1)c1cccs1	SKKanGAS inh 60, tim23-1 inh 53 | tim23-1 confirm inactive
COc1ccc(C(=O)NC(=S)NC(C)C)cc1Br	none
COc1ccc(NS(=O)(=O)c2ccc3c(c2)NC(=O)CC(=O)N3)cc1OC	none
CC1CCCN(c2nc(N(C)c3ccccc3)nc(N)c2[N+](=O)[O-])C1 (stereo not given)	none
O=C(N/N=C/C(Cl)=C/c1ccccc1)c1ccncc1	none
N#C/C(=C\c1cccnc1)c1ccc([N+](=O)[O-])cc1	tim23-1 inh 55 | tim23-1 confirm inactive
O=C(CCl)c1ccc(Cc2ncc(C(F)(F)F)cc2Cl)s1	SKKanGAS inh 54.5, tim23-1 inh 52.0 (no result: PfHsp90 yeast 2) | tim23-1 confirm inactive
O=[N+]([O-])c1ccc(Cl)c(NC2=NCCCCC2)c1	none
Cc1ccc(/C=C2\C(=O)ON=C2c2ccccc2)o1	tim23-1 inh 53 | tim23-1 confirm 53
Clc1ccc(-c2[nH]ncc2N=Nc2ccccc2)cc1	tim23-1 inh 68 | tim23-1 confirm inactive
CN(C)c1ccc(NC(=S)NCC2CCCO2)cc1 (stereo not given)	none
O=C(Nc1nccs1)c1ccc(Br)cc1	tim23-1 inh 56 | tim23-1 confirm inactive
COc1ccc(-c2sc3cc4c(cc3c2-c2ccc(OCCN3CCCCC3)cc2)OCO4)cc1	none (no result: SKKanGAS inh, NALP3 yeast inh)
CCOC(=O)/C(C#N)=C/c1cc2cc(C)c(C)cc2nc1Cl	tim23-1 inh 62 | tim23-1 confirm 70
CC1=CC(=O)c2ccccc2C1=O	tim23-1 inh 51.3! | tim23-1 confirm 63.3
Cc1ccc(C(=O)N/N=C/c2nc3ccccc3n2C)cc1	tim23-1 inh 54 | tim23-1 confirm 39
CCOc1ccc(NC(=O)/C=C/c2ccccc2)c([N+](=O)[O-])c1	none
CCn1cc(C(=O)O)c(=O)c2cc(F)c(N3CCN(C(=S)NC(=O)c4ccccc4)CC3)cc21	none
O=C(On1c(-c2ccccc2)nc2ccccc2c1=O)c1ccco1	tim23-1 inh 75.5 | tim23-1 confirm 57.4
CC(C)c1ccc(C(=O)CN2C(=O)NC3(CCc4ccccc43)C2=O)cc1 (stereo not given)	tim23-1 inh 54 (no result: SKKanGAS inh) | tim23-1 confirm 44
O=C(NC(=S)Nc1ccc2c(c1)OCCO2)c1ccccc1	tim23-1 inh 54 (no result: PfHsp90 yeast 2) | tim23-1 confirm 44
CC(C)CCN(C(=S)Nc1cccc(C(F)(F)F)c1)C(C)c1ccccn1 (stereo not given)	tim23-1 inh 54.1 | tim23-1 confirm 54.1
COc1cc2oc(=O)cc(-c3ccc(-c4ccc(O)cc4)cc3)c2c(OC)c1OC	tim23-1 inh 55.7 (no result: SKKanGAS inh, NALP3 yeast inh) | tim23-1 confirm inactive
Oc1ccccc1-c1nc2cnccn2c1Nc1ccc2c(c1)OCCO2	none
COc1c(Br)cc(/C=N/n2c(-c3ccccc3)n[nH]c2=S)c(O)c1Br	tim23-1 inh 62 | tim23-1 confirm 60
COc1cc(N2C(=O)C=CC2=O)ccc1N1C(=O)C=CC1=O	none (no result: SKKanGAS inh, tim23-1 inh, tim10-1 inh, NALP3 yeast inh, TIM10 inh)
C[C@H](CO)N1C[C@H](C)[C@H](CN(C)CC2CCCCC2)Oc2ccc(NS(=O)(=O)c3ccc(F)cc3)cc2CC1=O	none (no result: SKKanGAS inh)
O=C(Oc1ccc(Cl)c2cccnc12)c1cccc([N+](=O)[O-])c1	none
CCOC(=O)c1c(C)oc2c1c(C(c1cccnc1)N1CCCCC1)c(O)c1ccccc12 (stereo not given)	tim23-1 inh 50.1 (no result: PfHsp90 yeast 2) | tim23-1 confirm 44.7
CS(=O)(=O)Nc1cc2c3c(c1)CCC(=O)N3CCC2	none
CC(C)(C)C(=O)O/N=C(\N)c1c(Cl)cccc1Cl	none
CCOC(=O)c1cn2nc(-c3ccc(OC)cc3)cc2nc1C1CCN(C(=O)OC(C)(C)C)CC1	none
O=S(=O)(c1cccs1)N1CCN(c2ccccc2Cl)CC1	none
CCc1ccc(C(=O)Cn2ncc(Cl)c(Cl)c2=O)cc1	none
CCOc1ccc(C(=O)N2CCSC2=S)cc1	tim23-1 inh 51 | tim23-1 confirm 41
Cc1cccc(NC2=C(NC(=O)c3ccccc3)C(=O)c3ccccc3C2=O)c1	none
Cc1cccc(C2=NN(c3ccccc3)[C@H](CO)[C@H]2c2ccc(Cl)cc2)c1	tim23-1 inh 51.3 (no result: SKKanGAS inh, NALP3 yeast inh) | tim23-1 confirm inactive
Cc1ccc(S(=O)(=O)N2CCCN(S(=O)(=O)c3ccccc3Br)CC2)cc1	tim23-1 inh 52.2 (no result: SKKanGAS inh, NALP3 yeast inh) | tim23-1 confirm inactive
COc1ccc(C(=O)N2CCc3ccc(NC(=O)c4ccccn4)cc3C2)cc1F	tim23-1 inh 52.2 | tim23-1 confirm 40.5
Cc1ccc(NC(=O)Nc2ccc(F)c(Cl)c2)cc1	none
CCOc1ccc(/C=N/n2c(C3CCCCC3)n[nH]c2=S)cc1	tim23-1 inh 73.9 | tim23-1 confirm inactive
O=[N+]([O-])c1ccc(N/N=C/c2cccc(O)c2)cc1	tim23-1 inh 83.3 | tim23-1 confirm 39.6
CC(O)CNc1ccc(-c2nn(C)c(=O)c3ccccc23)cc1[N+](=O)[O-] (stereo not given)	none
CCc1nnc(NC(=O)c2cc3c(s2)CCCCC3)s1	none
COc1ccc(CN(C)C(=O)C2CSC3(C)CCC(=O)N23)cc1OC (stereo not given)	none (no result: SKKanGAS inh)

Screening data (PubChem)
